Compounds with a hit are over-represented: about 0.82% of the library has one in this group of screens.
TcdB GH inh: TcdB glycohydrolase inhibition. P18177. TcdB glycohydrolase enzymatic assay, plate reader. inhibition, % at 9.99 µM. actives 0.24% (n = 350,000); in the data active = inhibition above about 10%
VHR inh abs: DUSP3 (human) phosphatase inhibition; actives 0.52% (n = 290,000); recombinant VHR phosphatase, pNPP absorbance; AID 1654; P51452; inhibition, % at 13.3 µM; in the data active = inhibition above about 50%
Target sequence (P51452 whole entry, looked up): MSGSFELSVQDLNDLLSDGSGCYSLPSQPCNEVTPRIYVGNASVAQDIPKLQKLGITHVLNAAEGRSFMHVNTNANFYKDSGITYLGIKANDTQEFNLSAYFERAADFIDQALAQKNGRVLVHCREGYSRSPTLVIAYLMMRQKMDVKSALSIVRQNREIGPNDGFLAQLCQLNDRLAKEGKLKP
PrPC TRFRET: cell surface PrPC inhibition, primary TR-FRET screen; actives 0.43% (n = 370,000); TR-FRET read-out; P04156; inhibition, % at 13.8 µM; in the data active = inhibition above about 24%
Numbers stand for hits; n = inactive; x = no result given.

SMILES | TcdB GH inh | VHR inh abs | PrPC TRFRET
C[C@@H]1CN([C@@H](C)CO)C(=O)Cc2cc(NC(=O)Nc3ccc(C(F)(F)F)cc3)ccc2O[C@@H]1CN(C)Cc1ccc(Oc2ccccc2)cc1 | n | x | x
CCCCN(C)S(=O)(=O)c1cc2c3c(c1)CCC(=O)N3CCC2 | n | 55.7 | n
CCCn1c(C)cc(C(=O)COc2ccc(C)nc2[N+](=O)[O-])c1C | n | 54 | n
Cc1cc2nc(C3CCN(Cc4nnnn4Cc4ccccc4)CC3)[nH]c2cc1C | n | n | n
COC(=O)C(C(=O)OC)C(CC(=O)c1ccc(Br)cc1)c1ccccc1 (configuration not stated) | 14 | x | n
Cc1ccccc1-c1cnc2c(c1)C(=O)N([C@H](C)CO)C[C@@H](C)[C@H](CN(C)Cc1ccncc1)O2 | n | x | x
CC(C)NC(=O)Nc1ccc2c(c1)C(=O)N([C@H](C)CO)C[C@H](C)[C@H](CN(C)S(=O)(=O)c1ccccc1)O2 | n | x | x
CC1CC(N(C(=O)c2ccco2)c2ccccc2)c2ccccc2N1C(=O)c1ccco1 (configuration not stated) | x | n | n
CC(=O)c1c2c3c(c(Br)ccc3n(C)c1=O)C(=O)c1ccccc1-2 | n | n | n
CN(C)C(=O)c1cccc(-c2ccc([C@H]3[C@@H](CO)N4CCCCN(CCC(F)(F)F)C[C@H]34)cc2)c1 | n | x | x
COC(=O)Cc1c(C)c2ccc(OCC(=O)N(C)C)cc2oc1=O | x | 50.9 | n
CN(CC(=O)Nc1c(Cl)cccc1Cl)C(=O)c1cc(-c2cccs2)nn1-c1ccccc1 | n | x | n
C=CCn1c(SCCN2CCOCC2)nc2c1c(=O)[nH]c(=O)n2C | x | n | n
CC(C)Cc1nc(N2CCC(C(N)=O)CC2)c2nnn(Cc3ccccc3)c2n1 | x | n | n
CN(C)CC(=O)N1CC2(C1)[C@H](c1ccccc1)[C@H](CO)N2S(=O)(=O)c1ccccc1 | n | x | x
CC(C)NC(=O)N(C)C[C@H]1OCCCC[C@@H](C)Oc2ccc(NC(=O)c3ccccc3)cc2C(=O)N([C@@H](C)CO)C[C@H]1C | n | x | x
O=C(Cc1ccccc1)N[C@@H]1CC[C@H](CC(=O)N2CCOCC2)O[C@@H]1CO | n | x | x
COc1ccccc1NS(=O)(=O)c1cc(NC(=O)c2sccc2C)ccc1N1CCCC1 | x | 52.9 | n
COc1ccc(NC(=O)Nc2ccc3c(c2)C(=O)N([C@H](C)CO)C[C@H](C)[C@H](CN(C)S(=O)(=O)c2cccs2)O3)cc1 | n | x | x
Cc1ccc(N(CC(=O)N2CCCC2)S(C)(=O)=O)cc1C | n | 58.2 | n
O=C(CN1CCN(Cc2ccccc2)C1=O)NCCCN1CCOCC1 | n | 50 | n
Cc1cc(C)c(C)c(C(=O)c2ccccc2C(=O)O)c1C | n | n | n
CCC(=O)N1[C@@H]2Cn3c(ccc(-c4ccccc4F)c3=O)[C@H]1[C@@H](C(=O)NC1CCCC1)[C@@H]2CO | n | x | x
Cc1cc(C(=O)Nc2cccc3c2O[C@H](CN(C)S(=O)(=O)c2ccc(F)cc2)[C@@H](C)CN([C@@H](C)CO)C3=O)n(C)n1 | n | x | x
Cc1noc(C)c1S(=O)(=O)Nc1cccc2c1O[C@@H](CN(C)Cc1ccc(C(=O)O)cc1)[C@@H](C)CN([C@H](C)CO)C2=O | n | x | x
SMILES | TcdB GH inh | VHR inh abs | PrPC TRFRET
N#C/C(=C\c1ccccc1)C(=O)NC1CC1 | n | 53 | n
COC(=O)C1=C(C)N(Cc2ccccc2C(F)(F)F)C(=NCc2cccc(C(F)(F)F)c2)NC1CCc1ccccc1 (configuration not stated) | n | x | n
O=C(NCCc1ccccc1)C1CCCN1C(=O)Nc1ccccc1 (configuration not stated) | n | n | n
C[C@H]1CN([C@@H](C)CO)C(=O)c2cccc(NC(=O)c3cnccn3)c2O[C@H]1CN(C)C(=O)Nc1ccc2c(c1)OCO2 | n | x | x
COCCNC(=S)N(CCc1c(C)[nH]c2ccc(OC)cc12)Cc1ccco1 | n | 57 | n
CCN(C(=O)CSc1nnc(CNc2cccc(OC)c2)n1C1CCCCC1)C1CCS(=O)(=O)C1 (configuration not stated) | n | 55 | n
Cc1cc(NC(=O)C2CC(c3ccc(F)cc3)=NO2)n(-c2ccccc2)n1 (configuration not stated) | n | 50 | n
CCOc1ccc2[nH]cc(C(=O)NCCc3ccccc3)c(=O)c2c1 | n | n | n
CC(C)(C)c1csc(NC(=O)CSc2nc3ccccc3c(=O)[nH]2)n1 | x | n | n
Cc1cc(C)c2c(=O)[nH]c(SCc3ccccc3)nc2n1 | n | n | n
CCOc1ccc(C2NC(=O)c3ccccc3O2)cc1OC (configuration not stated) | n | n | n
O=Nc1ccc(NOC(=O)c2ccccc2Br)cc1 | x | n | n
C[C@@H]1CN([C@@H](C)CO)C(=O)c2cc(C#CCN(C)C)cnc2O[C@H]1CN(C)Cc1cccc(C(=O)O)c1 | n | x | x
CCS(=O)(=O)N1Cc2ccccc2CC1C(=O)N1CCN(c2ccccc2)CC1 (configuration not stated) | n | 51.5 | n
CCCNC(=O)Nc1ccc2c(c1)C(=O)N(C)C[C@H](OC)[C@@H](C)CN(CCC)[C@H](C)CO2 | n | x | x
COc1ccc(C(CC(=O)O)NC(=O)c2cccs2)cc1 (configuration not stated) | x | n | n
Cc1ccc(S(=O)(=O)Nc2ccccc2C(=O)N2CCOCC2)cc1 | n | n | n
O=C(Nc1ccc(O)cc1)c1ccc2c(c1)C(=O)N(Cc1ccco1)C2=O | 16 | n | n
Cc1cccn2c(=O)c3cc(C(=O)NCc4ccc(F)cc4)c(=N)n(CC4CCCO4)c3nc12 (configuration not stated) | n | 56 | n
CNC(=O)C[C@H]1CC[C@@H]2[C@H](COC[C@@H](O)CN2Cc2ccc(Cl)c(Cl)c2)O1 | n | x | x
COc1ccc2c3c([nH]c2c1)[C@H](CO)N(C(=O)Nc1ccc(F)cc1)CC31CCN(S(=O)(=O)c2cccs2)CC1 | n | x | x
Cc1cccc(C)c1Nc1nnc(SCC(=O)NC(=O)c2cccn2C)s1 | x | 51 | n
NC(=O)NC(CC(=O)NCCc1ccccn1)c1ccccc1Cl (configuration not stated) | n | 53 | n
O=C(NCC(c1cccs1)N1CCOCC1)c1ccccc1NS(=O)(=O)c1cccc([N+](=O)[O-])c1 (configuration not stated) | n | 55.6 | n
C[C@@H]1CCCCO[C@@H](CN(C)Cc2ccccc2)[C@H](C)CN([C@H](C)CO)C(=O)c2cc(NC(=O)Nc3ccccc3)ccc2O1 | n | x | x
SMILES | TcdB GH inh | VHR inh abs | PrPC TRFRET
O=C(O)c1ccc(-c2nnc(-c3ccccc3)o2)cc1 | 13 | n | n
CCC12CN3CCN(CC(C3)/C1=N/NC(N)=O)C2 | n | n | n
C[C@H]1CN([C@@H](C)CO)C(=O)c2cc(C#Cc3ccccc3F)cnc2O[C@H]1CN(C)C(=O)C1CC1 | n | x | x
C[C@H](CO)N1C[C@H](C)[C@H](CN(C)Cc2ccccn2)Oc2cc(-c3ccc(C#N)cc3)ccc2S1(=O)=O | n | x | x
O=[N+]([O-])c1ccc(N/N=C/c2cccnc2)cc1 | n | n | n
Cc1ccc(-c2c(C(=O)N/N=C/c3sccc3C)nnn2-c2nonc2N)cc1 | n | n | n
CO[C@H]1CN(C)C(=O)c2ccc(NS(=O)(=O)c3ccc(C)cc3)cc2OC[C@H](C)N(Cc2nccs2)C[C@@H]1C | n | x | x
CC(=O)c1ccc(Nc2nc(-c3cccnc3)cs2)cc1 | n | n | n
O=c1c2ccccc2oc2cc(NCCCN3CCOCC3)ccc12 | n | n | n

Assay outcomes deposited in PubChem by several laboratories.
